# Laboratory results from PubChem BioAssay (NCATS).
# Where “and” joins values, the source holds several entries; their conditions need not be identical. Equal values may be shown once. Calls of active or inactive are those of the source. The call rests on the fitted dose curve.
# Assay: qHTS drug screen for cell cycle checkpoint inhibitors in PARPi-resistant BRCA-mutant ovarian cancer cell lines. (AID 1963452)
# Conditions: PEO1/OlaR viability, CellTiter-Glo luminescence, 96 h, stronger effect = lower value
# Procedure, shortened: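 PEO1, PEO4 and PEO1/OlaR ovarian cancer cells, 600 per well, exposed 96 h at 37C to a dilution series. Viability read by CellTiter-Glo luminescence, normalized to DMSO and empty wells; activity summarized as Z-AUC.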
# [1] = measured here: PEO1 parental Z-AUC
Compound,Z-AUC,Z-AUC [1],Z-AUC (measured here: PEO4 Z-AUC)
NC(=O)c1ccccc1Nc1ccnc(Nc2cccc(O)c2)n1,-1.9 (inactive),-1.44,-1.66
Nc1nc(OCc2cc(Br)cs2)c2[nH]cnc2n1,-0.86 (inactive),0.672,0.221
CN1CC[C@@H](c2c(O)cc(O)c3c(=O)cc(-c4ccc(C(F)(F)F)cc4Cl)oc23)[C@@H]1CO,-0.123 (inactive),0.298,0.604
COc1ccc(-n2c(SCCCN3C(=O)c4cccc5cccc(c45)C3=O)nnc2-c2ccncc2)cc1,0.836 (inactive),0.296,0.916
COc1cc(S(C)(=O)=O)ccc1Nc1nc2ccc(-c3ccc(NC(=O)[C@H](C)c4ccc(F)cc4)cc3)cn2n1,0.76 (inactive),0.0908,0.043
CC(=O)N1CCN(CCOc2ccc(C3CCN(C4=Nn5c(nnc5C(F)(F)F)CC4)CC3)cc2)CC1,-0.519 (inactive),-0.781,-0.776
Cc1c[nH]c2ncnc(N3CCC(CN)(C(=O)Nc4cccc(OC(=O)N(C)C)c4)CC3)c12,-0.731 (inactive) and 0.531 (inactive),-0.27 and -0.244,-0.694 and 1.07
O=C(N[C@H]1CCC[C@H](CO)C1)C1CCN(c2nc3cc(Cl)c(-c4ccc(Cl)cc4)cc3o2)CC1,-0.759 (inactive),0.237,-0.768
Cc1cc(-c2cc(OC(=O)c3ccccc3)ccc2Cl)cc2nnc(Nc3ccc(OCCN4CCCC4)cc3)nc12,-0.528 (inactive),0.132,-1.13
Cc1ccc(NC(=O)c2ccc(CN3CCNCC3)cc2)cc1Nc1nccc(-c2cccnc2)n1,0.805 (inactive),0.225,0.453
Cc1nnc(C[C@@H]2C=C(c3ccc(Cl)cc3)c3ccccc3-n3c(C)nnc32)o1,0.965 (inactive),0.533,0.589
C[C@@H](c1ccc2nccn2c1)n1nnc2ncc(-c3cnn(C)c3)nc21,-0.155 (inactive),-0.0646,-0.199
Cc1nc(NC(=O)N2CCC[C@H]2C(N)=O)sc1-c1ccnc(C(C)(C)C(F)(F)F)c1,-0.211 (inactive) and -0.86 (inactive),-0.228 and -0.204,-0.403 and -0.389
COc1cc(OC)c2c(=O)[nH]c(-c3cc(C)c(OCCO)c(C)c3)nc2c1,1.34 (inactive),1.31,1.15
COc1ccc(-c2cnc3c(-c4cccc5ncccc45)cnn3c2)cc1,-0.651 (inactive),-0.725,-0.465
Cn1cc(-c2ccc(F)c(C(F)(F)F)c2)nc1C1CCN(c2ncnc3[nH]ncc23)CC1,-0.225 (inactive),-0.264,-0.487
C=CC(=O)Nc1cccc(Nc2nc(Nc3ccc(NC4CN(CCF)C4)cc3OC)ncc2C(F)(F)F)c1,0.83 (inactive),0.499,0.584
Cc1c(NC(=O)c2cc3c(s2)CCCC3)cccc1-c1cn(C)c(=O)c(Nc2ccc(C3C(=O)N(C)CCN3C)cc2)n1 (stereo unspecified),1.18 (inactive),0.426,0.277
NC(=O)c1cnc(N[C@@H]2CCCC[C@@H]2N)nc1Nc1cccc(-n2nccn2)c1,0.565 (inactive),-0.0999,0.242
O=C(O)C1=CO[C@@H](O[C@@H]2O[C@H](CO)[C@@H](O)[C@H](O)[C@H]2O)[C@@H]2C(CO)=CC[C@H]12,1.4 (inactive),1.85,1.61
CCn1c(=O)c(-c2ccc(Cl)cc2Cl)cc2cnc(Nc3ccc(N4CCNCC4)c(F)c3)nc21,-0.749 (inactive),-0.47,-0.502
CCCc1cc(C)[nH]c(=O)c1CNC(=O)c1cc(-c2ccnc(N3CCN(C)CC3)c2)cc2c1cnn2C(C)C,-1.33 (inactive),-1.11,-1.01
CCC[C@H](N[C@H]1CCc2cc(F)cc(F)c2C1)C(=O)Nc1cn(C(C)(C)CNCC(C)(C)C)cn1,-0.27 (inactive),0.0318,-0.108
CCCCNc1ncc(-c2ccc(CN3CCOCC3)cn2)c(NC2CCC(O)CC2)n1 (stereo unspecified),-1.2 (inactive),-1.14,-0.666
COC(=O)N1CC2(CC2)C[C@H](C(=O)NO)[C@H]1C(=O)N1CCN(c2ccccc2)CC1,-0.244 (inactive),-0.0786,0.341
Cn1cc(-c2ccc(S(=O)(=O)n3ccc(/C=C/C(=O)Nc4ccccc4N)c3)cc2)cn1,0.896 (inactive),1.17,0.999
OC(c1ccc(-c2ccc(CN3CCN(Cc4ccncc4)CC3)cc2)c(F)c1)(C(F)(F)F)C(F)(F)F,-1.4 (inactive),-0.566,-0.000497
